Data as given in ChEMBL document CHEMBL4513216, “Probing the Open Global Health Chemical Diversity Library for Multistage-Active Starting Points for Next-Generation Antimalarials” (ACS Infect Dis, 2020).
The whole screen tested about 69,000 compounds, of which about 8,600 (12%) showed an effect of 50% or more. Only a selection was taken, and strong results are over-represented in it overall.

Test system: Plasmodium berghei
Test: Screen against P. berghei liver stage (PbLuc), transformed with Luciferase, at 10uM
Type: functional, HepG2
Conditions: tested at 10 uM

Row | SMILES | INHIBITION [%]
1 | Cn1cc(CN2CCn3cc(CNC(=O)c4cccn4C)nc3C2)cn1 | 62.6
2 | COCCN1CCN(Cc2c(C3CCNCC3)[nH]c3ncccc23)CC1 | -12.9
3 | CS(=O)(=O)c1ccccc1C(=O)NCCCN1CCc2ccccc2C1 | 52.1
4 | Cc1cc(NC(=O)NCC(O)c2ccc(F)c(F)c2)n(C)n1 (stereo not given) | 21.8
5 | Cc1sc2ncnc(N3CCCC3Cn3cccn3)c2c1C (stereo not given) | -53
6 | Cc1ccc(NC2CCN(C(=O)c3ccco3)CC2)nn1 | -17
7 | Cc1c(C2CCCN(C(=O)C3CC3)C2)n2c(nc1=O)CCC2 (stereo not given) | 28.4
8 | CN1CCN(C(=O)c2cc(C#N)cs2)c2ccccc2C1 | -91.4
9 | Cc1cc(CN2CCN(C(=O)NCc3ccoc3)CC2)no1 | -7.35
10 | CC(C)c1cccc(NC(=O)Cn2c(=O)n(C)c(=O)c3sccc32)c1 | 74.7
11 | O=C(NCCO)C1(CC2CC(c3ccc(F)cc3)=NO2)CCOCC1 (stereo not given) | 22.8
12 | O=C(C(c1ccccc1)S(=O)(=O)c1ccccn1)N1CCCCC1 (stereo not given) | 24.7
13 | CC(=O)NCC1CCN(Cc2nc(C3CC3)no2)CC1 | 57.5
14 | COc1cc(NC(=O)N2CCCC2c2ccco2)cc(OC)c1 (stereo not given) | 45.5
15 | Cc1ccc(C(=O)N2CCCC(n3cncn3)C2)o1 (stereo not given) | 60.1
16 | O[C@@H]1CCN(CC2CC2)[C@H]1Cc1ccccc1 | -14.4
17 | CCc1ccc2ncn(Cc3ncc[nH]3)c(=O)c2c1 | 15.2
18 | CN(C)S(=O)(=O)NCC1OCCc2cn(CC3CCOCC3)nc21 (stereo not given) | 20.1
19 | O=C(c1scc2c1OCCO2)N1CCOC(Cc2ccc(F)cc2)C1 (stereo not given) | 0.72
20 | CN(C)c1nccc(-c2c[nH][nH]c2=O)n1 | 42.6
21 | Cc1noc(C)c1C(=O)N1CCC(c2cc3cnccc3[nH]2)CC1 | 13.335
22 | CC(C)=CCN1CCN(C(=O)C2CC2)CC1 | 21.5
23 | CC(C)c1nn2c(-c3cnn(C)c3)nnc2s1 | -14.2
24 | CSc1ccc(C(=O)N2CC(=O)N(Cc3ccccc3)CC(O)C2)cc1 (stereo not given) | -42.1
25 | COC1[C@@H]2CC[C@H]1CN(c1nc(C)nc3sccc13)C2 (stereo not given in full) | 72.6
26 | COc1ccc(C(=O)NCCN2CCC(c3cccs3)CC2)cc1OC | 17.1
27 | Cc1cc(N)n(-c2ccc3nnc(C)n3n2)n1 | 37.5
28 | Cc1cncc(C(=O)N2C[C@@H](C(=O)O)[C@H](C(C)C)C2)c1 | 72.2
29 | CC(=O)N1CCOC(c2c(C(=O)NC(C)(C)C)sc3ccccc23)C1 (stereo not given) | -84.7
30 | Cc1cc(C)cc(-n2ncc3c2CCCC3N)c1 (stereo not given) | 37.9
